Out of some 330,000 compounds screened, about 930 (0.28%) were called active.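 The calls were made as follows: active = inhibition of at least 40% at 20 µM, with no more than 30% in the related APOBEC3A deaminase screen; inactive = the rest.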 Many of the other results were omitted from the sample, so actives are more common in it than they were.
biological target: DNA dC->dU-editing enzyme APOBEC-3G (Homo sapiens) (UniProt Q9HC16); test: inhibition of human A3G ssDNA deamination – biochemical, fluorescence, single-stranded DNA substrate, uHTS, primary screen (AID 493012); settings: recombinant A3G, ssDNA deamination FAM/TAMRA fluorescence; at 20 µM; active compounds read high;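 also: plate controls were DMSO wells with A3G for no effect and wells lacking A3G enzyme for full effect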
Sequence (Q9HC16 whole entry, looked up): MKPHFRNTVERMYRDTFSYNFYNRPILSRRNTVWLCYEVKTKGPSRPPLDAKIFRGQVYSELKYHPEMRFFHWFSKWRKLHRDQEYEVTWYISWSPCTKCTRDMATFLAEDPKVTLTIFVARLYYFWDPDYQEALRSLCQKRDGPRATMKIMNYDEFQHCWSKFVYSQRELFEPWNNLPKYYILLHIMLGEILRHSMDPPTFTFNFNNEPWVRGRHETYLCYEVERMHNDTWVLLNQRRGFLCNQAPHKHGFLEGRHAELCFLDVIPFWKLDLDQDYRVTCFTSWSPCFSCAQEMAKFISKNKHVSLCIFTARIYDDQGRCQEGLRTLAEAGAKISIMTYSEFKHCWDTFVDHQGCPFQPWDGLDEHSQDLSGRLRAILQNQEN

SMILES | inhibition
Cc1cccc(-n2c(O)c(/C=N/N3CCOCC3)c(=O)[nH]c2=S)c1 | -9.2% (inactive)
Cn1c(O)c(C=NCCN2CCNCC2)c(=O)n(C)c1=O | -1.92% (inactive)
CCN1CCN(Cc2cc(OC)c3c(c2)OCO3)CC1 | -5.01% (inactive)
CCCC[N+]1(C)C2CC(OC(=O)C(CO)c3ccccc3)CC1C1OC12 (stereo not given) | -0.137% (inactive)
COC(=O)N(c1ccc(OC)cc1)P1(=S)OCCC(C)O1 (stereo not given) | 69.7% (active)

Reference: PubChem BioAssay AID493012 (Sanford-Burnham Center for Chemical Genomics, 2011)
